Screens (PubChem)
SW480 rereplic – A quantitative high throughput screen for small molecules that induce DNA re-replication in SW480 colon adenocarcinoma cells. Potency, µM (doses to about 46.1 µM), most hits filed as activators. AID 624297, 2012. SW480 DNA re-replication, Hoechst DNA content imaging, 48 h. 340,000 tested, 1.8% active; note: nearly all actives have a fitted effect of over 55% in size
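First, 250 cells per well were seeded. Next, compound or vehicle (23 nL) was pinned in, plates sat 48 hr at 37 C. Finally Hoechst was added for 40 min before fluorescence scanning.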
MCF10A rereplic – A quantitative high throughput screen for small molecules that induce DNA re-replication in MCF 10a normal breast cells | 350,000 tested, 2.9% active | Potency, µM (doses to about 46.1 µM), hits mostly activators | MCF 10A DNA re-replication, Hoechst nuclear intensity, 48 h; note: nearly all actives have a fitted effect of over 50% in size
IL-1B inflam inh – qHTS for Inhibitors of Inflammasome Signaling: IL-1-beta AlphaLISA Primary Screen | THP-1 LPS/ATP IL-1B secretion, AlphaLISA, 16 h; hits give low values | activity change, % at 57.5 µM | 360,000 tested, 4.7% active | AID 743279, 2014; in the data active = activity change below about -50%; inconclusive = mostly about -30% to -49%
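Secreted IL-1B measured by AlphaLISA bead assay after 16 h compound exposure of THP-1 cells; compounds (final up to 57.5 uM) added 1 h before LPS (250 ng/mL) and ATP (1.25 mM) stimulation; lower signal means less secretion.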
KB-V1 cytotox – qHTS assay for MDR1-selective chemotherapeutics: Primary screen using the drug-selected MDR subline cells KB-V1; KB-V1 MDR cells viability, CellTiter-Glo, 72 h; Potency, µM (top dose mostly 46.1 µM), usual class: cytotoxic; 400,000 tested, 3.4% active; AID 1347076, 2019; note: nearly all actives have a fitted effect of over 60% in size
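KB-V1 MDR subline cells in DMEM (phenol-red free, 10% FBS) exposed to compounds in qHTS concentration series for 72 h at 37 degrees C. Viability read by CellTiter-Glo luminescence; concentration-effect curves fitted after normalization and correction.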
KB-3-1 tox – qHTS assay for MDR1-selective chemotherapeutics: Primary screen using the parental adenocarcinoma cell KB-3-1 | KB-3-1 viability, CellTiter-Glo ATP luminescence, 72 h | 400,000 tested, 1.4% active | AID 1347075, 2019 | Potency, µM (series often up to 46.1 µM), hits mostly cytotoxic; note: nearly all actives have a fitted effect of over 60% in size
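KB-3-1 parental drug-naive adenocarcinoma cells in DMEM/10% FBS, incubated 72 h at 37 C with pin-transferred compounds across a concentration series. Viability by CellTiter-Glo luminescence; concentration-response curves fitted after normalization.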
Numbers stand for hits; – = inactive; ? = inconclusive; · = not tested or not shown; [ ] = dose if it differs, or a comment. Sampled rows, rich in hits. Any-hit rate of the full collection: about 9.9%. Unless noted, calls come from the whole dose curve; as a rule, active = well fitted curve in the direction sought with a large enough effect; inconclusive = small, poorly fitted or top-dose-only effect, or another doubt; inactive = no such curve, though single readings can be large; an effect the other way counts as inactive or inconclusive.

SMILES	SW480 rereplic	MCF10A rereplic	IL-1B inflam inh	KB-V1 cytotox	KB-3-1 tox
Cc1cnn(CCC(=O)NNC(=S)Nc2ccc(F)cc2)c1	–	–	–	–	–
COc1ccc(CC(=O)Nc2sc3c(c2C(N)=O)CCCC3)cc1OC	–	–	–	13µM	?
CCC1N=C(SC)NC(C)=C1C(=O)c1ccccc1 (stereo not drawn)	–	–	–	–	–
COc1ccc(C2C(C(=O)N3CCCCC3)c3ccccc3C(=O)N2C)cc1 (stereo not drawn)	?	12µM	–	?	–
CCCC(=O)OCc1cnc(C)c2oc(=O)c(C(=O)Nc3ccc(F)cc3C)cc12	·	·	·	–	–
CCC(C(=O)NCCc1ccccc1)n1nc(C)c2sc3ccccc3c2c1=O (stereo not drawn)	·	·	·	?	–
C[C@H](CO)N1C[C@H](C)[C@H](CN(C)S(=O)(=O)c2cccc(F)c2)OCc2ccccc2-c2c(n(C)c3ccccc23)C1=O	·	·	–	–	23.1µM
COc1ccc(S(=O)(=O)N2CCC(C(=O)NCCCc3ccccc3)CC2)cc1	–	–	–	–	–
Cc1cc(NC(=O)NC(C(F)(F)F)C(F)(F)F)no1	–	–	–	?	–
Cc1ccc(-n2nc3c(N4CCC(C(=O)NCCc5ccccc5C)CC4)nnc(C)c3c2C)cc1	–	23µM	–	?	?
CCOC(=O)/C(=N/Nc1ccccc1OC)N1CCCc2ccccc21	–	?	–	–	–
CCCCN1C(=O)NC2NC(=O)NC21 (stereo not drawn)	–	–	-91.7	?	–
COCCn1c(SCc2nnc(-c3ccccc3)o2)nc2sc3c(c2c1=O)CCC3	–	–	–	6.51µM	–
O=C(Nc1ccccc1N1CCN(C(=O)c2ccccc2)CC1)c1cc(Br)ccc1Cl	?	–[0.0737 µM]	–	23µM	?
CC(C)c1cc(N2CCN(C(=O)c3ccco3)CC2)n2c(nc3ccccc32)c1C#N	–	23µM	–	–	–
CCN(CC)CCN(C(=O)c1ccc2c(c1)CCCC2)c1nc2c(C)cccc2s1	–	?	–	–	?
Cc1ccc(NC(=O)C2CCN(c3ncnc4c3nc3n4CCCCC3)CC2)cc1Cl	?	15µM	?	–	?
Cc1ccc(C(NC(=O)NCCCN2CCOCC2)=C(Cl)Cl)cc1F	?	?	-51	?	?
O=C(N/N=C/c1ccc(Cl)cc1)c1sccc1OCc1ccc(F)cc1	9.2µM	1.6µM	–	1.3µM	1.5µM
COc1ccc(C(CNC(=O)c2cccc(N(C)C)c2)N2CCCC2)cc1 (stereo not drawn)	?	–[0.0737 µM]	–	–	–
Cc1ccc(NC(=O)COC(=O)C2CC(=O)N(Cc3ccccc3)C2)cc1S(=O)(=O)N(C)C (stereo not drawn)	–	–	–	–	–
CCC(=O)N1CCc2cc(Br)cc(S(=O)(=O)N3CCN(c4ccc(C)cc4)C(C)C3)c21 (stereo not drawn)	·	·	·	–	–
CCOc1cc(Br)c(C(=O)O)cc1OCC	–	–	–	–	–
Cc1cc(C)c2cc(C#N)c(NCCNC(=O)c3cccnc3)nc2c1	·	·	–	–	–
Cc1c(C(=O)OCC(=O)Nc2ccc(C(N)=O)cc2)cccc1[N+](=O)[O-]	–	–	–	–	–
SMILES	SW480 rereplic	MCF10A rereplic	IL-1B inflam inh	KB-V1 cytotox	KB-3-1 tox
O=C(NC1CC1)C1CCN(S(=O)(=O)c2ccc(Cl)c([N+](=O)[O-])c2)CC1	?	?	-97	–	?
Cc1cc[n+](CCC2CCCCC2)cc1	·	·	·	–	21µM
N#Cc1c(N2CCN(C(=O)c3ccco3)CC2)nc(-c2ccccc2)c2c1CCCC2	–	–	-52	21µM	–
Cn1cc(C2=C(c3cn(CCCSC(=N)N)c4ccccc34)C(=O)NC2=O)c2ccccc21	·	·	·	?	4.1µM
O=c1oc2cc(O)ccc2cc1S(=O)(=O)c1ccccc1	–	2.6µM	–	?	–
Cc1ccc(C(=O)COc2nc(C)cc(C)c2C#N)cc1	?	?	–	10µM	–
CCN(CC)C(=O)CSc1nc2sc3c(c2c(=O)n1CCCOC)CCC3	–	?	-54.6	–	–
Cc1ccc(NC(=O)Cn2c(O)c(N=NC(=O)c3cc4ccccc4cc3O)c3ccccc32)cc1	?	?	-95	?	?
CCOC(=O)C1=CN(Cc2ccco2)S(=O)(=O)NC1c1cccc(OC)c1 (stereo not drawn)	?	?	–	–	–
C=C[C@]1(C)C=C2CC[C@H]3[C@@](C)(CCC[C@@]3(C)C(=O)O)[C@@H]2CC1	–	–	–	–	–
CCCCCC1CCC(c2ccc(/C(N)=N/O)cc2)CC1 (stereo not drawn)	2.31µM	?	–	–	–
COc1ccc([N+](=O)[O-])cc1NC(=O)COC(=O)c1ccccc1C(=O)c1ccccc1	–	–	-52	–	–
Cc1cc(C)n(-c2nc3cc(Cl)ccc3nc2N2CCN(c3ccccc3F)CC2)n1	·	·	·	?	–
O=C(c1ccc(-c2ccc([N+](=O)[O-])cc2)o1)N1CCCC(C(F)(F)F)C1 (stereo not drawn)	–	–	-53	–	–
Clc1ccccc1Nc1nc(NCC2CC2)nc2ccsc12	·	·	–	–	?
O=c1[nH]c(CS(=O)(=O)c2ccccc2)nc2ccccc12	–	–	–	–	–
CCCCn1c(=NC(=O)c2c(-c3c(F)cccc3Cl)noc2C)c(C(=O)OCC)cc2c(=O)n3ccccc3nc21	·	·	·	–	–
CCC(=O)Nc1ccc2c(c1)OC[C@@H](C)N(Cc1ccccc1F)C[C@@H](C)[C@@H](OC)CN(C)C2=O	·	·	–	–	–
O=C(NC(=S)N1CCOCC1)c1cc2ccccc2o1	–	?	–	–	–
CCN1CCN(S(=O)(=O)c2ccc(Cl)c(C(=O)NCCc3ccccc3)c2)CC1	14.6µM	–	–	–	–
O=C(c1ccc(F)cc1)N1CCC(c2nc3ccccc3s2)CC1	·	·	·	?	–
Oc1cc(NCc2ccc(Cl)cc2)cc2cccnc12	–	–	·	–	16.4µM
CN1C(=O)[C@H]2[C@@H](c3ccccc3)N[C@]3(CCCN(Cc4ccc(F)cc4)C3=O)[C@H]2C1=O	·	·	?	–	?
CCc1nc2c(OCc3ccc(F)cc3)cccn2c1N(C)C(=O)c1ccco1	·	·	–	–	–
CC(C)(C)c1cccc(P(=O)(c2ccccc2)c2ccccc2)c1O	?	?	-71	–	?
